MPTP inh – mitochondrial permeability transition pore inhibitors, primary screen, biochemical, isolated mouse mitochondria, absorbance. Ca2+ swelling absorbance, 30 min. inhibition, % at 10 µM. 360,000 tested, 1.4% active;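 active = inhibition of 50% or more, scaled per plate between neutral and stimulator controls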
NadD block – inhibitors of S. aureus NadD, primary screen, biochemical, colorimetric, uHTS. Nicotinate-nucleotide adenylyltransferase NadD (Staphylococcus aureus N315). purified NadD enzyme, colorimetric absorbance read-out. inhibition, % at 20 µM. 360,000 tested, 0.78% active. AID 602399, 2012; in the data active = inhibition above about 26%
aDG glyco up – activators of alpha-DG glycosylation, primary screen, uHTS, Pro5-aDG cells, AlphaScreen; 360,000 tested, 0.22% active; AID 624168, 2012; alpha-DG glycosylation AlphaScreen (IIH6); 0% Pro5, 100% B10-LARGE cell signal; activation, % at 10 µM;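 active = activation of at least 8% versus controls, or a plate z-score of at least 8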;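 also: Pro5 are CHO cells carrying HIG-tagged alpha-DG that lacks glycosylation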
TAG inh – inhibitors of triacylglycerol accumulation, primary screen, cell-based, uHTS, fluorescence, H9c2. AID 651582, 2012. inhibition, % at 12.5 µM. H9c2 cells, Nile Red lipid (TAG) fluorescence; cells loaded with 200 µM oleic acid. 230,000 tested, 0.66% active;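 active = pattern-corrected inhibition of lipid staining of at least 50% with the nuclear-stain viability signal not falling by more than 50%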
NadD conf – inhibitors of S. aureus NadD, confirmation, biochemical, colorimetric, single concentration; shares compounds with NadD block; purified S. aureus NadD, colorimetric enzyme assay; inhibition, % at 20 µM; 2,000 tested, 13% active; in the data active = inhibition mostly above about 42%, no sharp cut-off; inactive = mostly below about 42%
A number is an active result; 0 = inactive; - = no result given. Hits are enriched below; roughly 2.7% of the tested compounds scored in any of these assays.

SMILES | MPTP inh | NadD block | aDG glyco up | TAG inh | NadD conf
CCc1cccc2cc3c(N)c(C(=O)Nc4ccc(S(=O)(=O)N5CCCC5)cc4)sc3nc12 | 0 | 44 | 0 | - | 0
O=C(Nc1ccc(-c2nc3ccccc3o2)c(O)c1)c1cc(-n2cnnc2)ccc1Cl | 0 | 30 | 0 | - | 0
CCOC(=O)C1=C(C2=CCCCC2)c2ccc(OC)cc2N(S(=O)(=O)C(F)(F)F)C1C(=O)OCC (configuration not stated) | 0 | 0 | 0 | 0 | -
CC(NC(=O)c1ccc(CS(C)(=O)=O)cc1)c1cccc2ccccc12 (configuration not stated) | 0 | 0 | 0 | - | -
Cc1c(Cl)ccc2c(C(=O)Nc3cc(C(C)(C)C)on3)cc(-c3ccccn3)nc12 | 0 | 34 | 0 | 0 | 0
CCc1cccc2c(/C=N/NC(=O)c3cccc(S(=O)(=O)Nc4ccccc4Cl)c3)c[nH]c12 | 0 | 32 | 0 | - | 52
COc1cccc(CNC(=O)CCc2nc3cc(S(=O)(=O)N4CCOCC4)ccc3n2C)c1 | 0 | 0 | 0 | 0 | -
O=C(O)CCC(=O)N1N=C(c2ccco2)CC1c1cccs1 (configuration not stated) | 0 | 0 | 0 | - | -
N=c1scc(-c2ccccc2)n1/N=C/c1ccco1 | 0 | 38 | 0 | - | 0
CCCNC(=O)c1ccc(N2CCC3(CC2)CC(c2cccc(Br)c2)=NO3)c(NC(=O)c2ccc(Cl)c([N+](=O)[O-])c2)c1 | 0 | 30 | 0 | 0 | 0
O=[N+]([O-])c1ccc(N2CCN(S(=O)(=O)c3ccc(Cl)cc3)CC2)cc1NCc1cccnc1 | 0 | 32 | 0 | 0 | 0
CCc1nc(NCCC(C)C)c(C#N)c2c1CCCC2 | 0 | 0 | 0 | 0 | -
Cc1noc(/C=C/c2ccco2)c1S(=O)(=O)N1CCC(C(=O)N2c3ccccc3CC2C)CC1 (configuration not stated) | 0 | 39 | 0 | 0 | 0
C[C@H](CO)N1C[C@H](C)[C@@H](CN(C)Cc2ccc(C(=O)O)cc2)Oc2c(cccc2N(C)C)C1=O | 0 | 0 | 0 | 0 | -
Cn1nc(C(F)(F)F)c2cc(C(=O)Nc3ccc(F)cc3)sc21 | 0 | 0 | 0 | 0 | -
CCOc1ccc(N2C(=O)C3Sc4[nH]c(=O)sc4C(/C=C/c4ccccc4)C3C2=O)cc1 (configuration not stated) | 0 | 32 | 0 | - | 0
CCCC(C)(C)C(=O)N1CCC1(C)C(=O)NS(=O)(=O)c1ccccc1Cl (configuration not stated) | 0 | 0 | 0 | 0 | -
Cc1nc(NC(=O)/C=C/c2ccccc2)n[nH]1 | 0 | 0 | 0 | - | -
O=C(NC1CCN(Cc2ccccc2)CC1)c1cccc(S(=O)(=O)Nc2ccc(F)cc2)c1 | 0 | 0 | 0 | 0 | -
CCOC(=O)c1sc(=S)n(-c2ccc(OC)cc2)c1C | 0 | 0 | 0 | 0 | -
COc1ccccc1/C=C1\SC(N2CCC(C)CC2)=NC1=O | 0 | 0 | 0 | - | -
COc1ccc(C2C(C#N)=C3NC(=O)c4c(sc5c4CCCCC5)N3C3=C2C(=O)CC(C)(C)C3)cc1 (configuration not stated) | 0 | 61 | 0 | 0 | 0
COc1cccc2c(=O)c3cccc(N)c3[nH]c12 | 0 | 39 | 0 | - | 0
CN(C)c1ccc(C(=O)NCC(c2cccs2)N2CCOCC2)cc1 (configuration not stated) | 0 | 0 | 0 | 0 | -
COc1ccc(Br)cc1CNC(=O)CN1C(=O)C(c2ccccc2)Oc2cccnc21 (configuration not stated) | 0 | 59 | 0 | - | 52
CCCCC(CC)C(=O)Nc1cc(C(=O)NCCC)ccc1N1CCC2(CC1)CC(c1cccc(Br)c1)=NO2 (configuration not stated) | 0 | 31 | 0 | 0 | 0
COc1ccc(S(=O)(=O)NCc2cccnc2)cc1NC(=O)c1ccccc1C | 0 | 83 | 0 | 0 | 0
O=C(Cc1csc(NC(=O)Nc2cccc(Cl)c2)n1)NCc1ccccn1 | 0 | 0 | 0 | 0 | -

Source: PubChem (Sanford-Burnham Center for Chemical Genomics)
